# Experimental data from PubChem BioAssay (EPA / NIEHS).
# Active and inactive are the calls of the source. The calls were made as follows: active = hit-call score of the fitted dose curve at least 0.9, where 1 is the maximum; inactive = score below 0.9.
# Assay: CCTE_Padilla_ZF_Score.Spine: CCTE's 144 Hour Post-fertilization zebrafish Assay Score for Spine Malformation, Padilla Lab (AID 2284407)
# Experimental: CCTE_Padilla_ZF_Phenotype_Score is a whole embryo, multiplexed assay using zebrafish ova exposed for 144 hours post fertilization on a 96-well plate.CCTE_Padilla_ZF_Score.Spine is one of one assay component(s) measured or calculated from the CCTE_Padilla_ZF_Phenotype_Score assay. It is designed to make measurements of zebrafish development as detected with brightfield microscopy of developing zebrafish embryos.Data from the assay component CCTE_Padilla_ZF_Score.Spine was analyzed into 1 assay endpoints. This assay endpoint, CCTE_Padilla_ZF_Score.Spine, was analyzed in the positive analysis fitting direction relative to DMSO as the negative control and baseline of activity. Using a type of viability reporter, gain-of-signal activity can be used to understand changes in developmentals as they relate to the whole embryo. To generalize the intended target to other relatable targets, this assay endpoint is annotated to the zebrafish development intended target family, where the subfamily is body axis morphogenesis.
# Zebrafish husbandry: Wild type adult zebrafish (Danio rerio; undefined outbred stock obtained from Aquatic Research Organisms, Hampton, NH, 03842) were housed in an AAALAC-approved animal facility at 28C with a 14:10 h light: dark cycle (lights on at 08:30 h). Adult fish (2-3 females per male; density = 15-20 adults per tank) were kept in one of several 9-liter (L) flow-through colony tanks (Aquaneering Inc., San Diego, CA). All adults in a colony tank were placed in a 2 L (static) breeding tank (Aquatic Habitats, Apopka, FL) one hour prior to light onset. Typically, adults from two to three colony tanks were mated on the same day. Two hours after light onset the adults were returned to the colony tank. All embryos were gathered from each breeder tank, pooled, and placed in a 28C water bath for 2 h, followed by two washes with 0.06% bleach (v/v) in 10% Hanks' Balanced Salt Solution (13.7 mM NaCl 0.54 mM KCl, 25 uM Na2HPO4, 130 uM CaCl2 100 um MgSO4 and 420 um NaHCO3,), hereafter referred to as Hanks' solution, for 5 min in order to remove any residual bacteria or fungi. Immediately following washing, the embryos were examined, and healthy embryos were separated from dead or unfertilized eggs and moved into fresh Hanks'. Chemical exposures: Zebrafish embryos were exposed in 96-well plates. Between 6- and 8-hours post fertilization (hpf), healthy embryos (with chorions) were transferred, one embryo per well, into 96 well (0.5 mL) microtiter plates (Cell Culture-Treated, Flat-Bottom Microplate 96 well [Corning Costar, Kennebunk, ME; Cat 09-761-145]) filled with 200 uL of Hanks' solution. A random number generator was used to assign the order in which the rows of embryos were plated in 96 well plates each week. After plating, the embryos were dosed with 0.8 uL of the chemical dosing solution then immediately sealed with AlumaSeal II (Excel Scientific Inc, Victorville, CA) to prevent volatilization of the chemicals, and then placed in a leakproof secondary container. These containers were placed in an incubator maintained on a 14:10 h light: dark cycle at 26C for rearing. On 5 dpf, live larvae were gently moved out of the plate with test chemicals and into a new 96 well mesh plate (Millipore Corp., Bedford, MA) with just the Hanks' solution. Once within the mesh well plate, the animals were rinsed with 400 uL of fresh Hanks' three times, and then the plates were covered with a non-adhesive material (Microseal A, BioRad, Hercules, CA), plate lid added, and then plate sides wrapped in Parafilm (PM992, Bermis Company, Neenah, WI), and returned to the incubator. […]
row,Compound,outcome
1,FC(F)(F)C1(F)C(F)(F)C(F)(F)C(F)(F)C1(F)F,inactive
2,COC(=O)C(F)(F)C(F)(F)C(F)(F)C(F)(F)C(F)(F)F,inactive
3,CN(CCO)S(=O)(=O)C(F)(F)C(F)(F)C(F)(F)C(F)(F)C(F)(F)C(F)(F)C(F)(F)C(F)(F)F,inactive
4,O=C(CC(=O)C(F)(F)C(F)(F)C(F)(F)F)c1cccs1,inactive
5,O=C(F)C(F)(F)C(F)(F)C(F)(F)C(=O)F,inactive
6,FC1(F)C=CC(F)(F)C1(F)F,inactive
7,O=CC(F)(F)C(F)(F)C(F)(F)C(F)F,inactive
8,FC(F)(F)C1(F)C(F)(F)C(F)(F)C(F)(F)C(F)(C(F)(F)F)C1(F)F (centres undefined),inactive
9,O=C1OC(=O)C(F)(F)C1(F)F,inactive
10,FC(F)=C(F)C(F)(F)C(F)(F)C(F)(F)C(F)F,inactive
11,O=C(O)C(F)(F)OC(F)(F)C(F)(F)OC(F)(F)C(F)(F)OC(F)(F)C(F)(F)C(F)(F)C(F)(F)F,inactive
12,OCC(F)(F)C(F)(F)C(F)(F)C(F)(F)C(F)(F)C(F)(F)C(F)(F)C(F)(F)C(F)(F)C(F)(F)C(F)(F)F,inactive
13,FCOC(C(F)(F)F)C(F)(F)F,inactive
14,O=C(O)CCC(F)(F)C(F)(F)C(F)(F)C(F)(F)C(F)(F)F,inactive
15,O=P(O)(O)CCC(F)(F)C(F)(F)C(F)(F)C(F)(F)C(F)(F)C(F)(F)F,inactive
16,C=CC(=O)OCCC(F)(F)C(F)(F)C(F)(F)C(F)(F)C(F)(F)C(F)(F)C(F)(F)C(F)(F)F,inactive
17,O=C(O)CCC(F)(F)C(F)(F)C(F)(F)C(F)(F)C(F)(F)C(F)(F)F,inactive
18,FC(F)(F)N1C(F)(F)C(F)(F)OC(F)(F)C1(F)F,inactive
19,O=P(O)(O)CCC(F)(F)C(F)(F)C(F)(F)C(F)(F)C(F)(F)C(F)(F)C(F)(F)C(F)(F)F,inactive
20,C=CC(F)(F)C(F)(F)C(F)(F)C(F)(F)F,inactive
21,NC(C(F)(F)F)C(F)(F)F,inactive
22,FC(OC(F)(F)C(F)(F)C(F)(F)F)C(F)(F)F (centres undefined),inactive
23,O=C(OC(=O)C(F)(F)C(F)(F)F)C(F)(F)C(F)(F)F,inactive
24,O=CC(F)(F)C(F)(F)C(F)(F)F,inactive
